PubChem BioAssay (Tox21)
Results filed as inconclusive are left out. The source made the active and inactive calls. Unless noted, calls follow the shape of the dose curve; as a rule, active = well fitted curve in the direction sought with a large enough effect in the repeat runs; inconclusive = weak or mixed curves; inactive = no such curve, though single readings can be large; an effect the other way counts as inactive or inconclusive.

Tests used:
[1] = biological target: Thyrotropin receptor (Homo sapiens) (UniProt P16473); assay: qHTS assay to identify small molecule agonists of the thyroid stimulating hormone receptor (TSHR) signaling pathway (AID 1224843; calls by dose curve; also: nearly all actives have a fitted effect of over 45% in size)
Thyrotropin receptor (Homo sapiens), sequence (P16473 whole entry, looked up): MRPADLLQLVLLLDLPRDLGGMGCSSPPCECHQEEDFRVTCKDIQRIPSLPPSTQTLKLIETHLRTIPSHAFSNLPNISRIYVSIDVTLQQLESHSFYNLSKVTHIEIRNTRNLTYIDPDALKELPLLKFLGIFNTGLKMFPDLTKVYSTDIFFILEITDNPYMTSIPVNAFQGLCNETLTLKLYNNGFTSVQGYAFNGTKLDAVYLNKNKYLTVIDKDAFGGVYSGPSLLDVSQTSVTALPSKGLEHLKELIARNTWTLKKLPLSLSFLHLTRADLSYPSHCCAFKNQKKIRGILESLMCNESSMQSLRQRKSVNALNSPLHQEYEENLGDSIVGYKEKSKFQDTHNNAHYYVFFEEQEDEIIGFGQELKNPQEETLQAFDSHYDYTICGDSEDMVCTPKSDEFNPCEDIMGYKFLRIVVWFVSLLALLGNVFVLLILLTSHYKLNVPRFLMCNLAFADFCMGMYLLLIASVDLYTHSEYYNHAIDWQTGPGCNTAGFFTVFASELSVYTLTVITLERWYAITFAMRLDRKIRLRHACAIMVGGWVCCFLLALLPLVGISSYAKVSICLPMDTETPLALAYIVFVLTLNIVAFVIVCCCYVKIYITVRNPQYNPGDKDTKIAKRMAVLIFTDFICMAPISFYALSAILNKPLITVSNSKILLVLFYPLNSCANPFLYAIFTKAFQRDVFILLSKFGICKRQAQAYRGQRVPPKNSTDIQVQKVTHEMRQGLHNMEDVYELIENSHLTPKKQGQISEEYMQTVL
Procedure, shortened: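 Cell line HEK293 with TSHR; density 800/well. Exposure 30 min RT. Readout HTRF cAMP (cAMP-d2/anti-cAMP-cryptate), 1 h RT before reading.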

[2] = qHTS assay to identify small molecule agonists of the hypoxia (HIF-1) signaling pathway - cell viability counter screen (AID 1224844; calls by dose curve; also: nearly all actives have a fitted effect of over 50% in size; also: potency is read from the fitted curve at half-maximal effect)
Procedure, shortened: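 ME-180 HRE-bla cells, 2,000/well, 0.5% dialyzed FBS; 5 hr settle, 17 hr compound at 37C/5% CO2; CCF4-AM reporter read first, then CellTiter-Glo luminescence after 30 min RT.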

[3] = qHTS assay to identify small molecule agonists of H2AX (AID 1224845; active = well fitted activation curve with a large enough effect in the signal ratio in the repeat runs, not every such curve was filed as active; the % refers to the signal ratio)
Procedure, shortened: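 Wild-type CHO-K1 cells plated overnight, then exposed 3 hr at 37C to compounds at 15 concentrations (0.76% DMSO). Lysed, then HTRF anti-pH2AX(S139)-cryptate/anti-H2AX-d2 detection after 24 hr at room temperature; emissions 665 and 620 nm.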

[4] = qHTS RealTime-Glo MT Cell Viability Assay in HepG2 cells - 24 hour (AID 1224867); also: nearly all actives have a fitted effect of over 50% in size
Procedure, shortened: (§1)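 Cell number in HepG2 cultures estimated from NanoLuc luminescence generated by metabolic reduction of a prosubstrate by living cells. The homogeneous, nonlytic format allowed repeated reads at 0, 8, 16, 24, 32 and 40 h of compound exposure.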

[5] = qHTS RealTime-Glo MT Cell Viability Assay in HEK293 cells - 32 hour (AID 1224868); also: top concentration of the series differs between compounds; nearly all actives have a fitted effect of over 50% in size
Procedure, shortened: (§2)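 Homogeneous bioluminescent viability format in HEK293 cells (600 cells/well). Following 5 h at 37 C/5% CO2, 23 nL compound was pintooled; the signal was measured repeatedly during 40 h incubation.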

[6] = A CellTox Green Cytotoxicity Assay to monitor cytotoxicity in HEK293 cells - 0 hour (AID 1224869); also: nearly all actives have a fitted effect of over 50% in size
Procedure, shortened: (§3)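 Nonlytic real-time cytotoxicity: HEK293 + CellTox Green reagent plated, 5 h preincubation, pintool compound addition (23 nL in DMSO), 37 C for 40 h, fluorescence measured at successive time points.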

[7] = qHTS RealTime-Glo MT Cell Viability Assay in HepG2 cells - 40 hour (AID 1224870); also: nearly all actives have a fitted effect of over 50% in size
Procedure, shortened: (§4)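 HepG2 cells mixed with RealTime-Glo MT reagents (NanoLuc plus cell-permeant prosubstrate) were seeded at 600 cells/well, incubated 5 h at 37 C/5% CO2, then pinned with compounds in DMSO; nonlytic luminescence tracked viability during 40 h treatment.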

[8] = A CellTox Green Cytotoxicity Assay to monitor cytotoxicity in HEK293 cells - 40 hour (AID 1224871); also: nearly all actives have a fitted effect of over 45% in size
Procedure, shortened: as §3

[9] = qHTS RealTime-Glo MT Cell Viability Assay in HEK293 cells - 16 hour (AID 1224872)
Procedure, shortened: as §2

[10] = qHTS RealTime-Glo MT Cell Viability Assay in HepG2 cells - 8 hour (AID 1224873); also: nearly all actives have a fitted effect of over 55% in size
Procedure, shortened: as §4

[11] = qHTS RealTime-Glo MT Cell Viability Assay in HEK293 cells - 40 hour (AID 1224874); conditions: RealTime-Glo luminescence; max response: stronger effect = lower value; also: nearly all actives have a fitted effect of over 50% in size; also: potency is read from the fitted curve at half-maximal effect
Procedure, shortened: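 Cells were seeded together with NanoLuc luciferase and a prosubstrate that viable cells reduce to a luciferase substrate. After a 5 h incubation at 37 C/5% CO2, compounds were added and luminescence was measured repeatedly during 40 h of treatment.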

[12] = A CellTox Green Cytotoxicity Assay to monitor cytotoxicity in HepG2 cells - 16 hour (AID 1224876); also: nearly all actives have a fitted effect of over 45% in size
Procedure, shortened: (§5)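 Read-out is fluorescence of a cyanine dye excluded from live cells that stains DNA of dead HepG2 cells, with signal proportional to cytotoxicity. Plates were read at 0, 8, 16, 24, 32 and 40 h after compound addition.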

[13] = qHTS RealTime-Glo MT Cell Viability Assay in HepG2 cells - 32 hour (AID 1224877); also: nearly all actives have a fitted effect of over 55% in size
Procedure, shortened: as §1

[14] = A CellTox Green Cytotoxicity Assay to monitor cytotoxicity in HepG2 cells - 24 hour (AID 1224878); also: nearly all actives have a fitted effect of over 45% in size
Procedure, shortened: as §5

[15] = A CellTox Green Cytotoxicity Assay to monitor cytotoxicity in HepG2 cells - 40 hour (AID 1224879); also: nearly all actives have a fitted effect of over 40% in size
Procedure, shortened: as §5

[16] = qHTS assay to identify small molecule agonists of the hypoxia (HIF-1) signaling pathway (AID 1224846; active = well fitted activation curve with a large enough effect in the signal ratio in the repeat runs, not every such curve was filed as active; the % refers to the signal ratio)
Procedure, shortened: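 Cell line: CellSensor HRE-bla ME-180; 2,000 cells/well; 0.5% dialyzed FBS; 5 h preincubation; DMSO compound pin transfer; 17 h, 37C, 5% CO2; CCF4-AM added; bla FRET signal scored for activation.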

[17] = qHTS assay to identify small molecule agonists of H2AX - cell viability counter screen (AID 1224847; calls by dose curve; also: top concentration of the series differs between compounds; nearly all actives have a fitted effect of over 30% in size)
Procedure, shortened: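 After overnight plating of 1000 CHO-K1 cells per well, a 15-concentration compound series was applied for 3 hr at 37C. Luminescence from CellTiter-Glo, read following 30 min at room temperature, reflected cell viability.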

[18] = A CellTox Green Cytotoxicity Assay to monitor cytotoxicity in HEK293 cells - 24 hour (AID 1224875); also: nearly all actives have a fitted effect of over 45% in size
Procedure, shortened: as §3

[19] = qHTS assay to identify small molecule antagonists of the estrogen related receptor (ERR) signaling pathway from Tox21 library (AID 1224848); also: nearly all actives have a fitted effect of over 50% in size; also: potency is read from the fitted curve at half-maximal effect
Procedure, shortened: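 Screening used an ERR reporter line supplied by NTP, exposed for 18 h at 37 C to library compounds delivered in DMSO. Signal was luciferase luminescence developed with ONE-Glo at room temperature for 30 min.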

[20] = qHTS assay to identify small molecule agonists of the estrogen related receptor (ERR) signaling pathway from Tox21 library (AID 1224849; calls by dose curve; also: nearly all actives have a fitted effect of over 15% in size); conditions: ERR reporter cell line, ONE-Glo luciferase, 18 h; at 92.4 µM (top of the series) unless noted
Procedure, shortened: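 ERR cells, 6 h pre-incubation 37 C/5% CO2; cpd in DMSO pinned; 18 h 37 C; ONE-Glo added, 30 min RT; luminescence read. Agonist mode, qHTS.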
% is scaled to controls: 0 for no effect and ±100 for the full control effect.

CCC(C(=O)OCCN(CC)CC)c1ccccc1 (configuration not stated)
inactive: Potency [1] | Potency [2] | Potency [3] | Potency [4] | Potency [5] | Potency [6] | Potency [7] | Potency [8] | Potency [9] | Potency [10] | max response [11] 8.92% | Potency [12] | Potency [13] | Potency [14] | Potency [15]

CC(N)CN (configuration not stated)
inactive: Potency [1] | Potency [2] | outcome [16] | Potency [17] | Potency [4] | Potency [5] | Potency [6] | Potency [7] | Potency [8] | Potency [9] | Potency [10] | max response [11] 2.08% | Potency [18] | Potency [12] | Potency [13] | Potency [14] | Potency [15]

CC(=O)Oc1ccc(C(=C2CCCCC2)c2ccc(OC(C)=O)cc2)cc1
inactive: Potency [1] | Potency [2] | Potency [3] | outcome [16] | Potency [4] | Potency [5] | Potency [6] | Potency [7] | Potency [8] | Potency [9] | Potency [10] | max response [11] 4.82% | Potency [18] | Potency [12] | Potency [13] | Potency [14] | Potency [15]

CC(COc1ccc(C(C)(C)C)cc1)OS(=O)OCCCl (configuration not stated)
inactive: Potency [1] | outcome [16] | Potency [17] | activity change, positive = activation [20] -72.8% | Potency [4] | Potency [6] | Potency [7] | Potency [8] | Potency [10] | Potency [18] | Potency [12] | Potency [14] | Potency [15]
active: Potency [2] 1750 nM | Potency [19] 614 nM | Potency [11] 391 nM

OCCSc1ccccc1
active: Potency [2] 21900 nM
inactive: Potency [1] | Potency [3] | Potency [17] | Potency [4] | Potency [5] | Potency [6] | Potency [7] | Potency [8] | Potency [9] | Potency [10] | max response [11] -28.1% | Potency [18] | Potency [12] | Potency [13] | Potency [14] | Potency [15]

CCc1cccc(N(C)C(N)=Nc2cccc3ccccc23)c1
inactive: Potency [1] | Potency [2] | Potency [3] | outcome [16] | Potency [4] | Potency [6] | Potency [7] | Potency [8] | Potency [9] | Potency [10] | Potency [12] | Potency [13]

CC(=O)CC(c1ccc([N+](=O)[O-])cc1)c1c(O)c2ccccc2oc1=O (configuration not stated)
inactive: Potency [1] | Potency [2] | outcome [16] | Potency [17] | activity change, positive = activation [20] -11.1% [at 42.5 µM] | Potency [4] | Potency [5] | Potency [6] | Potency [7] | Potency [8] | Potency [9] | Potency [10] | max response [11] -4.65% | Potency [18] | Potency [12] | Potency [13] | Potency [14] | Potency [15]

Oc1cc(O)c(Cl)cc1Cl
inactive: Potency [1] | Potency [2] | outcome [16] | Potency [17] | Potency [19] | activity change, positive = activation [20] -14.1% | Potency [4] | Potency [5] | Potency [6] | Potency [7] | Potency [8] | Potency [9] | Potency [10] | max response [11] 17.2% | Potency [18] | Potency [12] | Potency [13] | Potency [14] | Potency [15]

CN(C(=O)C(Cl)Cl)c1ccc(OC(=O)c2ccco2)cc1
inactive: Potency [1] | Potency [2] | Potency [3] | Potency [17] | Potency [4] | Potency [5] | Potency [6] | Potency [7] | Potency [8] | Potency [9] | Potency [10] | Potency [18] | Potency [12] | Potency [13] | Potency [14] | Potency [15]
